Assay results reported in PubChem BioAssay AID1628 (Sanford-Burnham Center for Chemical Genomics, 2009).
Among all 190,000 compounds or so, about 930 (0.49%) were called active. The list shows a part of the results. Results with a measured potency or affinity are listed apart. Values without a mark were called inactive.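 The calls were made as follows: active = z-score of insulin promoter reporter brightness in nuclei below -3 at 5 µM, with at least 500 cells counted; inconclusive = wells with under 500 cells, flagged as toxic or sparse; inactive = the rest.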

Assay: insulin promoter down-regulators in MIN6 cells, imaging, high-content screening, mouse beta cells (AID 1628)
Conditions: MIN6 insulin promoter GFP reporter, at 5 µM, active compounds read low
In the case of `CCCCn1c(=N)n(CCOc2ccc(C)cc2)c2ccccc21`, the z-score was -3.46 (active). With `CCOC(=O)c1sc(=S)n(-c2ccccc2)c1N(C(C)=O)C(C)=O` the z-score was 1.57. With `CN1C(=S)N(c2cccnc2)C(=O)/C1=C\c1ccc(N(C)C)cc1` the z-score was 5.58. For `O=C(Nc1ccc(F)cc1)NC1CCN(Cc2ccccc2)CC1`, the z-score was -3.27 (active). `Cc1cccc(Oc2nccc(C(F)(F)F)c2C(=O)Nc2ccc(F)cc2F)c1` gave a z-score of 3.57. In the case of `O=C(c1cccc([N+](=O)[O-])c1)N1CCCN(C(=O)c2cccc([N+](=O)[O-])c2)CC1`, the z-score was -7.17 (active). `CCOc1ccc(NC(=O)C2CCC(C)(C(=O)O)C2(C)C)cc1` (stereo unspecified) gave a z-score of 3.64. With `O=C(Nc1ccc(N2CCCCC2)cc1)c1cccnc1` the z-score was 3.44. `COc1cccc(/C=N/NC(=O)c2oc3nc(-c4ccccc4)cc(-c4ccco4)c3c2N)c1` showed a z-score of 3.3. In the case of `CCN(CC)C(=O)c1sc(NC(=O)c2ccncc2)c(C(=O)OC)c1C`, the z-score was -4.37 (active). `Cn1c(-c2ccc3c(c2)OCO3)cc(=O)c2ccccc21` showed a z-score of -0.67. For `Cc1nc2ccc(NC(=O)c3cc(S(=O)(=O)N4CCOCC4)ccc3C)cc2s1`, the z-score was -3 (active). In the case of `O=C(Nc1ccc(-c2csc(Nc3cccc(C(F)(F)F)c3)n2)cc1)c1cccc(C(F)(F)F)c1`, the z-score was -4.02 (active). With `CCOC(=O)c1ccc2c(c1)nc(C1CCN(S(=O)(=O)c3cccs3)CC1)n2CC` the z-score was -4.13 (active). `Cc1cnc(NC(=O)CN2CCN(c3ccccn3)CC2)s1` showed a z-score of 3.14. For `COc1ccc(Cl)cc1NC(=O)CN1CCC(n2nnc3cc(C)ccc32)CC1`, the z-score was -4.05 (active). Work on `COc1ccc(CNC(=O)/C=C/c2ccco2)cc1OC` yielded a z-score of 1.08. In the case of `CCc1nc(Nc2ccc(N3CCN(C(C)=O)CC3)cc2)c2oc3ccccc3c2n1`, the z-score was -4.54 (active). In the case of `COc1cccc(N2CCN(c3ncnc4c3[nH]c3ccc(F)cc34)CC2C)c1` (stereo unspecified), the z-score was -3.69 (active). In the case of `Cc1ccccc1C(=O)NCCCc1ccccc1`, the z-score was -5.2 (active). With `Cc1nc2ccccn2c1C(=O)NCc1ccc2c(c1)OCO2` the z-score was -5.57 (active). `COc1ccc(N(CC(=O)Nc2cc(OC)ccc2OC)S(C)(=O)=O)cc1` gave a z-score of 0.8. `CCOc1ccccc1C(=O)NCC(=O)O` showed a z-score of 0.62. For `CCOC(=O)c1c(NC(=O)c2nn(CC)cc2Br)c(C#N)cn1-c1ccccc1`, the z-score was -3.62 (active). Work on `CCCCN(C)CC(O)Cn1cc(/C=C/C(=O)c2cccs2)c2ccccc21` (stereo unspecified) yielded a z-score of 4.79. With `COc1cc(=O)n(C)c2c(OCC3OC(C)(C)OC3(C)C)cccc12` (stereo unspecified) the z-score was -0.95. For `Cc1ccnc(N/C=C(\C#N)c2nc(-c3cccc(Br)c3)cs2)c1`, the z-score was 7.83. In the case of `FC(F)C(F)(F)C1=CC(c2ccccc2)=NCCN1`, the z-score was -3.16 (active). `CN1/C(=C/C=C(C#N)C#N)C=Cc2ccccc21` gave a z-score of 5.52. `CN(c1ccccc1)c1ccc(/C=c2\s/c(=C(/C#N)C(=O)C(C)(C)C)n(Cc3ccco3)c2=O)cc1` showed a z-score of 12.8. In the case of `CCOc1ccc(NC(=S)N2CCC(N(C)CC3CCCO3)CC2)cc1` (stereo unspecified), the z-score was 3.59. In the case of `COc1ccc(-c2nnn(CC(=O)N(CCO)C(C(=O)NC3CCCC3)c3ccc(F)cc3)n2)cc1` (stereo unspecified), the z-score was 3.28. Work on `Cc1ccc(NC(=O)CCl)c(C)c1` yielded a z-score of 3.51. In the case of `CN1/C(=C\C=C(/C#N)C(=O)Nc2ccccc2F)C(C)(C)c2ccccc21`, the z-score was 7.42. In the case of `COc1cc(Cl)c(C)cc1NC(=O)CN(C)Cc1cccc(OC)c1OC`, the z-score was 3.4. With `Nc1ncnc2c1ncn2CCOc1ccccc1` the z-score was -4.5 (active). For `O=C(CSc1nc(Cc2ccccc2)nc2ccccc12)Nc1nc2c(s1)CCCC2`, the z-score was -3.54 (active). In the case of `Cc1cc2ccccn2c1C(=O)c1ccncc1`, the z-score was -8.28 (active). Work on `c1ccc(-n2ncc3c(N4CCN(c5ccccn5)CC4)nc(N4CCCCCC4)nc32)cc1` yielded a z-score of 4.11. With `CCOC(=O)C1=C(c2ccccc2)NC(N)=NC1c1ccc(OCc2ccc(Cl)cc2)c(OC)c1` (stereo unspecified) the z-score was -3.43 (active). `CCOC(=O)c1ccc(CSc2nnc(-c3ccncc3)n2N)cc1` showed a z-score of 3.8. `COc1cc(OC)c2c(-c3ccccc3)cc(=O)oc2c1` showed a z-score of -1.04. `O=C(CCl)Nc1cccc2ncccc12` showed a z-score of 4.01. With `COc1ccc(-n2nc([N+](=O)[O-])c(=NCc3ccco3)n2O)cc1` the z-score was 4.25. For `Cc1cc(C)nc(NC2=NCC(=O)N2c2ccc(Cl)cc2)n1`, the z-score was -3.4 (active). In the case of `Cc1cccc(N2CCCn3c2nc2c3c(=O)n(CCN3CCOCC3)c(=O)n2C)c1`, the z-score was -3.6 (active). In the case of `CC(=O)OC(C(=O)NCc1ccc(F)cc1)c1ccccn1` (stereo unspecified), the z-score was 3.91. For `C=CCn1c(-c2csc(-c3ccc(OC)c(OC)c3)n2)n[nH]c1=S`, the z-score was -3.05 (active). `COC(=O)c1sc2ccccc2c1-n1cccc1C(=O)C(=O)Nc1ccc(F)cc1` showed a z-score of 5.4. With `Cc1cc(NC(=O)C2CC(=O)OC2c2ccccc2)no1` (stereo unspecified) the z-score was -4.4 (active). In the case of `COc1ccc(C(=S)N2CCCC2)cc1`, the z-score was 0.82. Work on `COc1ccc(NC(=O)CSc2nnnn2C)c([N+](=O)[O-])c1` yielded a z-score of 0.83. Compound `CC(C)CCN(C(=S)Nc1cccc(F)c1)C(C)c1cccs1` (stereo unspecified) has a z-score of 4.77. For `CC(C)(C)C1CCc2c(sc(N)c2C(N)=O)C1` (stereo unspecified), the z-score was -5.29 (active). Compound `COc1ccc(NC(=O)C/C(C)=N/NC(=O)C(=O)Nc2cccc(Cl)c2C)c(OC)c1` has a z-score of 0.92. `COC(=O)c1cc2occc2n1Cc1c(F)cccc1Cl` showed a z-score of 3.08. `O=C(OCC(=O)N1CCN(C(=O)c2ccco2)CC1)c1ccccc1OCc1ccccc1` gave a z-score of 11.8. With `COc1cccc(-c2cc3nc4c(c(N5CCC6(CC5)OCCO6)n3n2)CCC4)c1` the z-score was -3.88 (active). For `CCn1c(SCC(=O)Nc2cc(C)on2)nc2c(c1=O)SC(C)C2` (stereo unspecified), the z-score was -3.41 (active). Compound `CCCc1cc(-n2ccnc2)n2c(nc3ccccc32)c1C#N` has a z-score of 5.52. For `CCOC(=O)CC1C(=O)NCCN1S(=O)(=O)c1ccc(Cl)cc1Cl` (stereo unspecified), the z-score was 3.29.
